Compounds without any hit were thinned out: in the full panel of roughly 83,000, 20% have a hit.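 Each cell line was grown in a 96-well plate and treated with one concentration of compound for 48 hours. Values below 10 were considered active.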 A number with no mark means an inactive call. Active and inactive are the calls of the source.
Legend:
Experiment in all cases: NCI-60 one-dose screen, 48 h (100 = growth as untreated, 0 = no growth, -100 = all killed)
[1] = test system: NCI-H23 lung; details: 10 µM unless noted
[2] = test system: NCI-H226 lung; details: 10 µM unless noted
[3] = test system: NCI-H322M lung; details: 10 µM unless noted
[4] = test system: HOP-62 NSCLC; details: 10 µM unless noted
[5] = test system: NCI-H460 lung; details: 10 µM unless noted
[6] = test system: HOP-92 NSCLC; details: 10 µM unless noted
[7] = test system: NCI-H522 lung; details: 10 µM unless noted
[8] = test system: A549/ATCC NSCLC; details: 10 µM unless noted
[9] = test system: 786-0 renal; details: 10 µM unless noted
[10] = test system: COLO 205 colon; details: 10 µM unless noted
[11] = test system: DU-145 prostate; details: 10 µM unless noted
[12] = test system: K-562 leukemia; details: 10 µM unless noted
[13] = test system: MALME-3M melanoma; details: 10 µM unless noted
[14] = test system: MDA-MB-231 breast; details: 10 µM unless noted
[15] = test system: RXF 393 renal; details: 10 µM unless noted
[16] = test system: SF-268 CNS; details: 10 µM unless noted
[17] = test system: SF-295 CNS; details: 10 µM unless noted
[18] = test system: SF-539 CNS; details: 10 µM unless noted
[19] = test system: UACC-257 melanoma; details: 10 µM
[20] = test system: M14 melanoma; details: 10 µM unless noted

| SMILES | growth [1] | growth [2] | growth [3] | growth [4] | growth [5] | growth [6] | growth [7] | growth [8] | growth [9] | growth [10] | growth [11] | growth [12] | growth [13] | growth [14] | growth [15] | growth [16] | growth [17] | growth [18] | growth [19] | growth [20] |
| --- | --- | --- | --- | --- | --- | --- | --- | --- | --- | --- | --- | --- | --- | --- | --- | --- | --- | --- | --- | --- |
| CCC(C)NCC(=O)O (stereo not given) | 108% | 92.6% | 118% | 98.2% | 108% | 109% | 78.7% | 105% | 103% | 107% | 115% | 96.3% | 105% | 111% | 103% | 107% | 92.4% | 92.7% | 112% | 99.3% |
| CC(C)CCN(CCCNc1c2c(nc3ccccc13)CCCC2)CCC(C)C | 84.1% | 102% | 81.7% | 102% | 91% | 42.4% | 103% | 94.1% | 77.6% | 61.7% | 86.3% | 31.4% | 84.9% | 24.5% | 81.9% | 89.4% | 80.1% | 88.2% | 94.5% | 35.9% |
| O=C(CN1CCN(c2cc3c(cc2F)c(=O)c(C(=O)O)cn3C2CC2)CC1)Nc1ccc(C(=O)/C=C/c2ccccc2)cc1 | 24% | 57.4% | 73.7% | 59.4% | 7.12% (active) | 14.9% | 10.6% | 4.12% (active) | 23.2% | 108% | 43.1% | 14.2% | 51% | 55.1% | 41.7% | 37% | 15.2% | 26.2% | 61.1% | 31.8% |
| COc1cc(/C=C2\C=C(c3ccc(F)cc3)N(Cc3ccccc3)C2=O)cc(OC)c1OC | 62.6% | 56.7% | 61.4% | 108% | 66.4% | 35% | 90.6% | 56.4% | 66.6% | 82.7% | 94.8% | 56.1% | 90.7% | 78.7% | 64.5% | 77.4% | 83.6% | 87% | 79.3% | 76.2% |
| Cc1cccc(-n2c(C)nc3ccc(NC(=O)NCCCl)cc3c2=O)c1 | 86.8% | 95.3% | 105% | 96% | 100% | 86% | 98.9% | 101% | 93.5% | 104% | 104% | 112% | 115% | 111% | 102% | 95.1% | 99.6% | 99% | 97.2% | 98.7% |
| COc1ccc(C2=CC(c3ccc(Oc4ccnc5cc(Cl)ccc45)c(OC)c3)c3c(nc(OC)[nH]c3=O)N2)cc1 (stereo not given) | 83.4% | 88.9% | 72.9% | 81.8% | 63.5% | 49.3% | 75.7% | 65.5% | 80.3% | 102% | 75.6% | 28% | 78.5% | 75.2% | 78% | 61.6% | 96.5% | 105% | 87.5% | 82.8% |
| CCn1cc(C(=O)O)c(=O)c2cc(F)c(N3CCN(S(=O)(=O)c4c(C)cc(C)cc4C)CC3)cc21 | 77.7% | 87.4% | 83.5% | 71.5% | 82.8% | 76.9% | 86.5% | 78% | 102% | 93.2% | 99.5% | 79.9% | 90.3% | 83.7% | 88.9% | 83.7% | 48.4% | 79.9% | 106% | 75.6% |
| Nc1c(C(=O)Nc2cccc(C(F)(F)F)c2)sc2nc3c(cc12)CCCCC3 | 3.46% (active) | 11.3% | -5.26% (active) | 3.07% (active) | 10.3% | 17.5% | 20% | -18.4% (active) | -62.8% (active) | 65.1% | 44.1% | 36.9% | -20.4% (active) | -29.5% (active) | -20.7% (active) | 25.8% | 11.7% | -63.3% (active) | 18.6% | 49.6% |
| COc1ccc(-n2c(C)cc(-c3ccccc3)c2C)cc1 | 33.9% | 57.3% | 93.5% | 82.4% | 46.8% | 24.6% | 29.5% | 40.7% | 35% | 39.4% | 73.9% | 15.6% | 36.9% | 6.48% (active) | 10.1% | 75.5% | 34.1% | 62% | 40.3% | 15.9% |
| Cc1ccc2c(c1)C(=O)C(c1c(-c3[nH]c(=O)c4ccc(C)cc4c3O)c(O)c3ccccc3c1O)=NC2=O | 15.5% | -1.84% (active) | 38.8% | 8.69% (active) | -39.8% (active) | 38.7% | 7.58% (active) | 21.8% | 12.7% | 69.9% | -58.7% (active) | 10.7% | -39.1% (active) | -6.31% (active) | -10.8% (active) | 9.4% (active) | 49.9% | 61.1% | 63.1% | 35.7% |
| Cc1nn(-c2ccc(Cl)cc2)c(=O)n1CCOc1ccccc1Cl | 91.6% | 103% | 111% | 75.2% | 87.2% | 78.4% | 116% | 89.9% | 93.7% | 101% | 110% | 96.8% | 103% | 89.6% | 115% | 106% | 72.3% | 108% | 105% | 98.8% |
| COc1ccc(/C=C/C(=O)c2ccc(NC(=O)CN3CCN(c4cc5c(cc4F)c(=O)c(C(=O)O)cn5C4CC4)CC3)cc2)cc1 | 99.6% | 94.8% | 96.1% | 98.2% | 112% | 90.6% | 111% | 96.8% | 89.8% | 120% | 126% | 104% | 94.5% | 96.2% | 98.4% | 113% | 95.3% | 108% | 96.5% | 96.9% |
| Cc1ccc(Cn2c(-c3cccs3)nc3ccccc32)cc1 | 96.2% | 77.3% | 92% | 105% | 88% | 72.5% | 85.1% | 74.2% | 99% | 110% | 110% | 5.16% (active) | 120% | 96.2% | 92.5% | 104% | 72% | 102% | 89.9% | 107% |
| CC(C)C[C@H](NC(=O)[C@@H](Cc1ccccc1)n1ccc(Nc2ccccc2)cc1=O)B(O)O | 6.41% (active) | -72% (active) | 43.5% | -21.6% (active) | 8.89% (active) | -31.4% (active) | -53.7% (active) | 17% | 17.2% | 13.8% | 35.3% | 3.2% (active) | -39.1% (active) | -24.8% (active) | -80.2% (active) | -31.6% (active) | -20.6% (active) | -17.7% (active) | -36.6% (active) | 9.32% (active) |
| Nc1c(C(=O)Nc2ccccc2)sc2nc3c(cc12)CCCCC3 | 36.6% | 27.3% | 21.3% | 7.61% (active) | 6.63% (active) | -4.43% (active) | 30.2% | 18.4% | 15.7% | 9.29% (active) | 4.69% (active) | 14.8% | -5.3% (active) | 22.2% | -5.96% (active) | 30.5% | -4.71% (active) | 7.96% (active) | 41.5% | 6.74% (active) |
| Cc1ccc(Oc2nc3ccccc3cc2-c2nnc(Cn3c(COc4ccccc4)nc4ccccc43)o2)cc1 | 66.5% | 64.9% | 92.3% | 49.8% | 94.1% | 14.2% | 70.2% | 81.3% | 62.7% | 84.6% | 63.5% | -3.18% (active) | 72.5% | 47.7% | 60.3% | 20.6% | 92% | 63.3% | 94.6% | 45.5% |

Source: PubChem BioAssay (NCI)
